Assay results reported in PubChem BioAssay (NCI).
Compounds without any hit were thinned out: in the full panel of roughly 83,000, 20% have a hit.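 Treatment: one concentration, 48 hours, 96-well format. Scoring: percent growth, with anything below 10 considered active.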 Values without a mark were called inactive. Calls of active or inactive are those of the source.

Tests used:
Assay in all cases: NCI-60 one-dose screen, 48 h (100 = growth as untreated, 0 = no growth, -100 = all killed)
Details in all cases: 10 µM
SR leukemia = test system: SR leukemia
RPMI-8226 leukemia = test system: RPMI-8226 leukemia
OVCAR-8 ovarian = test system: OVCAR-8 ovarian
OVCAR-4 ovarian = test system: OVCAR-4 ovarian
SK-OV-3 ovarian = test system: SK-OV-3 ovarian
IGROV1 ovarian = test system: IGROV1 ovarian
OVCAR-3 ovarian = test system: OVCAR-3 ovarian
HS 578T breast = test system: HS 578T breast
NCI/ADR-RES ovarian = test system: NCI/ADR-RES ovarian
T-47D breast = test system: T-47D breast
BT-549 breast = test system: BT-549 breast
MDA-MB-435 melanoma = test system: MDA-MB-435 melanoma
SW-620 colon = test system: SW-620 colon
MCF7 breast = test system: MCF7 breast
HCT-116 colon = test system: HCT-116 colon
KM12 colon = test system: KM12 colon
HCC-2998 colon = test system: HCC-2998 colon
OVCAR-5 ovarian = test system: OVCAR-5 ovarian

Row | SMILES | growth (SR leukemia) | growth (RPMI-8226 leukemia) | growth (OVCAR-8 ovarian) | growth (OVCAR-4 ovarian) | growth (SK-OV-3 ovarian) | growth (IGROV1 ovarian) | growth (OVCAR-3 ovarian) | growth (HS 578T breast) | growth (NCI/ADR-RES ovarian) | growth (T-47D breast) | growth (BT-549 breast) | growth (MDA-MB-435 melanoma) | growth (SW-620 colon) | growth (MCF7 breast) | growth (HCT-116 colon) | growth (KM12 colon) | growth (HCC-2998 colon) | growth (OVCAR-5 ovarian)
1 | Cc1c(Cl)cccc1NC(=O)CN1CCOCC1 | 86.1% | 101% | 106% | 93.9% | 97.1% | 110% | 107% | 92.3% | 100% | 96.1% | 97.4% | 98.7% | 94.5% | 98.1% | 97% | 97.3% | – | –
2 | NS(=O)(=O)Oc1ccc(-c2ccc3sccc3c2)cc1 | 115% | 107% | 102% | 97.3% | 108% | 101% | 106% | 44.6% | 95.3% | 105% | 91.1% | 104% | 99.9% | 120% | 95.3% | 101% | 99.2% | –
3 | O=S(=O)(Oc1ccc(-c2ccc3sccc3c2)cc1)c1ccccc1 | 105% | 107% | 106% | 103% | 107% | 107% | 110% | 108% | 103% | 102% | 101% | 97.5% | 100% | 77.5% | 105% | 110% | 93.4% | –
4 | Cc1ccc(C(C)C)c(O)c1NC(=O)OC(C)C | 115% | 102% | 95.7% | – | 106% | – | 104% | 95.8% | 98.3% | – | 96.1% | 106% | 103% | 92.7% | – | 100% | 89.5% | –
5 | CCCCC1(O)CCCCC1 | 92.6% | 101% | 104% | 115% | 112% | 114% | 106% | 98.1% | 107% | 91.5% | 95.5% | 106% | 102% | 101% | 102% | 96.8% | 103% | –
6 | COc1ccc(-c2cc(-c3ccc(Cl)cc3)nc(SCCCCCCC(=O)NO)n2)cc1OC | 21.3% | -9.15% (active) | 51.5% | 70.5% | 58.2% | 35.9% | 75.5% | 63.7% | 20% | 36.1% | 79.6% | 69.1% | 46.3% | 24.6% | 41.8% | 69.4% | 80.3% | –
7 | Cc1c(Cl)cccc1NC(=O)CCCl | 84.1% | 90.6% | 94.2% | 111% | 104% | – | 102% | 104% | 105% | 92.3% | 99.7% | 105% | 106% | 102% | 89.4% | 100% | – | –
8 | COc1ccc(C(=O)c2ccccc2CN2C(=O)c3ccccc3C2=O)cc1 | 91.8% | – | 97% | 105% | 109% | 101% | 105% | 105% | 95.5% | 90.6% | 112% | 108% | 99% | 102% | 101% | 107% | 105% | 109%
9 | CN1C(=O)C2(Nc3cc(Cl)ccc3S2)c2cc(Cl)ccc21 (stereo not given) | 70.6% | 80.4% | 97.4% | 70.3% | 96.1% | – | 95.9% | 91.1% | 93.6% | 71.6% | 80.1% | 98.4% | 94% | 75.4% | 82.9% | 99% | 93.5% | –
